Assays:
Assay in all cases: log2 ratio of Biotin-Ahx-Ub-VS probe labelling (fragment/DMSO); higher = less target engagement (more negative = stronger competition), active = hit call of the paper (q ≤ 0.05, log2 ratio ≤ -1)
Conditions in all cases: compound concentration: 200 uM; treatment time: 3 h
[1] = target: T1, ALG13 (UniProt Q9NP73)
T1 sequence (whole entry): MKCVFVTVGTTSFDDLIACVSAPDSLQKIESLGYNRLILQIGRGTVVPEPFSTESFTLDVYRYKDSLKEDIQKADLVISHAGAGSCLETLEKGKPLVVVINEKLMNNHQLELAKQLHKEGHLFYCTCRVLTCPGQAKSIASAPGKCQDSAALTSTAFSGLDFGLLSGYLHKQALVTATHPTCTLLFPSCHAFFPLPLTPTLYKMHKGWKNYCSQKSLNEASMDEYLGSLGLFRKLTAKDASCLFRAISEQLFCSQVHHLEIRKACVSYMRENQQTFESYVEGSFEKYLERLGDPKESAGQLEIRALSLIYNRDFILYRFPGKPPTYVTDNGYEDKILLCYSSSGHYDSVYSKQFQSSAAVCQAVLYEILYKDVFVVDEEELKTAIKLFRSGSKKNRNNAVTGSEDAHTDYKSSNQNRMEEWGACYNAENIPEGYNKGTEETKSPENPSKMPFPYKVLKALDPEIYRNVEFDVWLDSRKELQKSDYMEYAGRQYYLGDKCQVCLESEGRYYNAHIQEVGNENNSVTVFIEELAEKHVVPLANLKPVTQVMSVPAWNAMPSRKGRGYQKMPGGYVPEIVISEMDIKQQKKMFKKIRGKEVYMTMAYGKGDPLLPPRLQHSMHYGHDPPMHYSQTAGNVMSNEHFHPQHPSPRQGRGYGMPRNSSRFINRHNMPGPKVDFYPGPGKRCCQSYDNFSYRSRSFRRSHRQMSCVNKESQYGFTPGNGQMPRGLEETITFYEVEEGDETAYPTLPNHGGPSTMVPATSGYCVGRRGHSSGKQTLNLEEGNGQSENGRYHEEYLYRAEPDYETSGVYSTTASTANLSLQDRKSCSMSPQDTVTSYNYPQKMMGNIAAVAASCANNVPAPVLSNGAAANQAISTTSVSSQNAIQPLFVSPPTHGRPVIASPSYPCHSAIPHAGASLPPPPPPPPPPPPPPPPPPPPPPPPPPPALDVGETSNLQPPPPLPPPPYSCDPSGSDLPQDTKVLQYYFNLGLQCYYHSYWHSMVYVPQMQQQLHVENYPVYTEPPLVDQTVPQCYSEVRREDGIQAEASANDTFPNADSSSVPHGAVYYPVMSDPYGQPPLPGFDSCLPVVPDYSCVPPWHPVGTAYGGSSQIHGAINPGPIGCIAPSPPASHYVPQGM
Method in brief: (§1)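 Each value is an average log2 ratio of fragment to vehicle, tested by unpaired t-test. The underlying Spectronaut label-free quantities were global-median-normalised, and only proteins with ≥2 unique peptides were included. Triplicate HEK293T lysate samples (495 µg) were exposed to fragment at 200 µM or vehicle for 3 h, then to Biotin-Ahx-Ub-VS at 0.5 µM final for 1 h, before NeutrAvidin enrichment of labelled DUBs, LysC and trypsin digestion, and diaPASEF LC-MS/MS.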

[2] = target: ATXN3 (UniProt P54252)
Method in brief: as §1

[3] = target: T2, BAP1 (UniProt Q92560)
T2 sequence (whole entry): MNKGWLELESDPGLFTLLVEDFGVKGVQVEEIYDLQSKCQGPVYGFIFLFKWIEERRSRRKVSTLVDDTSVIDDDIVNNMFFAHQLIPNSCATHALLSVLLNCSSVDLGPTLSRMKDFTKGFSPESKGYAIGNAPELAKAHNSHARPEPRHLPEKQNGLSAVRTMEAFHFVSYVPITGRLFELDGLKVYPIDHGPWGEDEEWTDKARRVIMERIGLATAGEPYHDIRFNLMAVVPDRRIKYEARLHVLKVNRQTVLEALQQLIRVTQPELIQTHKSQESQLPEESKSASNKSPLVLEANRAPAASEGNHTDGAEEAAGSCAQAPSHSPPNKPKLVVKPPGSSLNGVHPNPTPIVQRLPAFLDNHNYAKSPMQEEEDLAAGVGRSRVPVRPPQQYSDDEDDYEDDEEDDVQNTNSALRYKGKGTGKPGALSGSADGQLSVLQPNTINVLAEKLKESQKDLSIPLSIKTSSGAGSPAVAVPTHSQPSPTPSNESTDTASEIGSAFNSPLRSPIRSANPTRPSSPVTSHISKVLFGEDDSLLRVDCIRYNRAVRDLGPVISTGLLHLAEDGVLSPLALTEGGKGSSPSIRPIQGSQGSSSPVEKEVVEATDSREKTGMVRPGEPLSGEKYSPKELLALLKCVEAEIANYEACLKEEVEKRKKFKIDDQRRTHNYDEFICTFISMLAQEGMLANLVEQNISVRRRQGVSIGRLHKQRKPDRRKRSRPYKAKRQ
Method in brief: as §1

[4] = target: EIF3F (UniProt O00303)
Method in brief: as §1

[5] = target: EIF3H (UniProt O15372)
Method in brief: as §1

[6] = target: T3, FAM105A (UniProt Q9NUU6)
T3 sequence (whole entry): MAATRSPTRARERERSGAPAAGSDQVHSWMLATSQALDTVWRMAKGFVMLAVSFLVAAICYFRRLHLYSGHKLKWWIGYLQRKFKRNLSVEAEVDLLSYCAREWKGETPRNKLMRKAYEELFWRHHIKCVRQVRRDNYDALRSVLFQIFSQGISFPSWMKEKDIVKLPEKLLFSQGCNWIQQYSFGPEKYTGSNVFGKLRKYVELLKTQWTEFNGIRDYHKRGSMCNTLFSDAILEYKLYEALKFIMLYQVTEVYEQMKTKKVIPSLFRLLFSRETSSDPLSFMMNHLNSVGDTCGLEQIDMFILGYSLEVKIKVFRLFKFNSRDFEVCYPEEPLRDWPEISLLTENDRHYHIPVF
Method in brief: as §1

[7] = target: OTUB1 (UniProt Q96FW1)
Method in brief: as §1

[8] = target: T4, OTUD4 (UniProt Q01804)
T4 sequence (whole entry): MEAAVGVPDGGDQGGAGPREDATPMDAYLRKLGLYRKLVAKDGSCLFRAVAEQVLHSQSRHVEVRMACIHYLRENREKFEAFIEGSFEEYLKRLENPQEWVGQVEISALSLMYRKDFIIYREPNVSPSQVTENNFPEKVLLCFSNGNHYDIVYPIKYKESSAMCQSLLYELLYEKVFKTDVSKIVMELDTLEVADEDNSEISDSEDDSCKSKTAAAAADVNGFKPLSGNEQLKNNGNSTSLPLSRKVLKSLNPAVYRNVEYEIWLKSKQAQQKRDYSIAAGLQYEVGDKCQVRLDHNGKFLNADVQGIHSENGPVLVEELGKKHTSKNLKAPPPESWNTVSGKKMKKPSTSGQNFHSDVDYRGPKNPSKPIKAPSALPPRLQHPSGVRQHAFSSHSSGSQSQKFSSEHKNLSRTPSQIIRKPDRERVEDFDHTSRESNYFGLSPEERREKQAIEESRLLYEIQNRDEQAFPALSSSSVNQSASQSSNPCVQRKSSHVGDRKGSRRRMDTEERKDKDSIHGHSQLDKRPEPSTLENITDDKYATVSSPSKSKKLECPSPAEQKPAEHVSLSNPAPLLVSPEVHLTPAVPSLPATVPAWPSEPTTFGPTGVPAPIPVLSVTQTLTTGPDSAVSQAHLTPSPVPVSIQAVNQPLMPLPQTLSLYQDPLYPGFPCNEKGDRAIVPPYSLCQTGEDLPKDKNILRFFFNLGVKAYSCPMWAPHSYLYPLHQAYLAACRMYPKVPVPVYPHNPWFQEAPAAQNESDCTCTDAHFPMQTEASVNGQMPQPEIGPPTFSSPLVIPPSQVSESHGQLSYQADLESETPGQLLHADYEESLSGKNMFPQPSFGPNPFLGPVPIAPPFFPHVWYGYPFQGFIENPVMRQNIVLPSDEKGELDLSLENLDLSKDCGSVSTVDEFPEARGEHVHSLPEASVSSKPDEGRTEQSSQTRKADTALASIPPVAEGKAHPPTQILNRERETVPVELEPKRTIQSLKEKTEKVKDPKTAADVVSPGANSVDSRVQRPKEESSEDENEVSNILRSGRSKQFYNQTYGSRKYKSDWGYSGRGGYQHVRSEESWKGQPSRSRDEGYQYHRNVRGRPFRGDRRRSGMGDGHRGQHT
Method in brief: as §1

[9] = target: T5, OTUD5 (UniProt Q96G74)
T5 sequence (whole entry): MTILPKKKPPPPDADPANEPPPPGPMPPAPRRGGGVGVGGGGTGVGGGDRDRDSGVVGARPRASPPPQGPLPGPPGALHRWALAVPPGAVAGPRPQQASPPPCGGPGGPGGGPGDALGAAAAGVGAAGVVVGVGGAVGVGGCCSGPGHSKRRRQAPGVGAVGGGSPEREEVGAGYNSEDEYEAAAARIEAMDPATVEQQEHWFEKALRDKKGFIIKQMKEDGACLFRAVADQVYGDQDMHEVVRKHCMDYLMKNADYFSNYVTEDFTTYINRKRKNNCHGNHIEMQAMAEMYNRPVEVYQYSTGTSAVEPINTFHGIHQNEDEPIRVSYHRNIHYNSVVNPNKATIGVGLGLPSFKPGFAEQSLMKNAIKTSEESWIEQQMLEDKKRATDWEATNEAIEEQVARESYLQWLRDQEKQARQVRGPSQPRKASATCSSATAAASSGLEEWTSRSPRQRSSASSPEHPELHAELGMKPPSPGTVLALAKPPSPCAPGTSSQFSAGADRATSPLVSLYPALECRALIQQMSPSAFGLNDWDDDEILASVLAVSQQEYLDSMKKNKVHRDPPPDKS
Method in brief: as §1

Measured: log2 ratio of Biotin-Ahx-Ub-VS probe labelling

EIF3F, sequence (O00303 whole entry): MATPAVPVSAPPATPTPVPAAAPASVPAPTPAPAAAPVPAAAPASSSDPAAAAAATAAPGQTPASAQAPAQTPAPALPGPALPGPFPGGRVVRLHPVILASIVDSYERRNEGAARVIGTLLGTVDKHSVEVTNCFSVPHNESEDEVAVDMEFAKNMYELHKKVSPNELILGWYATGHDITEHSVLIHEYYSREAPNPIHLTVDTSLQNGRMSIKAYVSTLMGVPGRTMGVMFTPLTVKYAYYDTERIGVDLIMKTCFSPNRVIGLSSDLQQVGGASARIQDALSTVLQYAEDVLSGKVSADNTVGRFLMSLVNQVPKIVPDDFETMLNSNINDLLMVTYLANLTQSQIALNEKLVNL
EIF3H, sequence (O15372 whole entry): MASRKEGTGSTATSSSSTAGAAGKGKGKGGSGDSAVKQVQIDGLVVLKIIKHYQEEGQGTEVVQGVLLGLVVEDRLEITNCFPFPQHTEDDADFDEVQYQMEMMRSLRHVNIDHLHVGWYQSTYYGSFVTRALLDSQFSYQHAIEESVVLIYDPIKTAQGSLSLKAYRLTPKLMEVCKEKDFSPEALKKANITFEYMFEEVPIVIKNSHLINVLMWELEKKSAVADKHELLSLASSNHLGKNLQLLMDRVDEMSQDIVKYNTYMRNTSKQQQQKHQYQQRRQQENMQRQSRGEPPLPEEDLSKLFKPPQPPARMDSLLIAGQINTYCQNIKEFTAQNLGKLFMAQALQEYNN
ATXN3, sequence (P54252 whole entry): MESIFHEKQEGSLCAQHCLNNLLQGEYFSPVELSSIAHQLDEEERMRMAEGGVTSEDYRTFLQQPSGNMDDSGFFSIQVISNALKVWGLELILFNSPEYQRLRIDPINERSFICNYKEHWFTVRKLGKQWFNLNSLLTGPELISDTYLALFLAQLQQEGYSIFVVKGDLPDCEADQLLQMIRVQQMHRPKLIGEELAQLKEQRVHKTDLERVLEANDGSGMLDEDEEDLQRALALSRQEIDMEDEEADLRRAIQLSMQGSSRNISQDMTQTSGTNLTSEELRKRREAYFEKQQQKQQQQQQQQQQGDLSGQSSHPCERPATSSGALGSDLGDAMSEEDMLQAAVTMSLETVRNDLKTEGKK
OTUB1, sequence (Q96FW1 whole entry): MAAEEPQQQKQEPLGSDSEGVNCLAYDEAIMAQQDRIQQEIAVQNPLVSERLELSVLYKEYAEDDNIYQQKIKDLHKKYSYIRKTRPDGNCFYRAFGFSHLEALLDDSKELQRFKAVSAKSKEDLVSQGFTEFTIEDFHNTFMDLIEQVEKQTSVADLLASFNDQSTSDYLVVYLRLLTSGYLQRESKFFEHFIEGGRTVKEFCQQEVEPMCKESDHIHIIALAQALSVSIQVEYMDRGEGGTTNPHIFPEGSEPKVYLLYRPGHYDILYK

Cc1cccc(NC(=O)[C@@H]2CCCN2C(=O)CCl)n1
inactive: [1] 0.103 | [2] -0.532 | [3] -0.719 | [4] -0.372 | [5] 0.0856 | [6] 0.18 | [7] -0.512 | [8] -0.432 | [9] -0.514

Reference: the supplement of paper PMC11732987, “Enantioselective OTUD7B fragment discovery through chemoproteomics screening and high-throughput optimisation” (Communications Chemistry, 2025)
